This is an account of results in PubChem BioAssay (NCI).

Compounds without any hit were thinned out: in the full panel of roughly 83,000, 20% have a hit.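 Method: cells in 96-well plates; compound added at one concentration; 48 h incubation; percent growth measured; values under 10 scored active.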 Values without a mark were called inactive. The source made the active and inactive calls.

The first assay has as its system NCI-H322M lung. The assay is described as follows: NCI-60 one-dose screen, 48 h (100 = growth as untreated, 0 = no growth, -100 = all killed). The following applies: 10 µM unless noted.
`C=C1C(=O)O[C@H]2[C@H]1CC/C(COC(=O)NCc1ccc(Cn3c(=O)sn(CCCC)c3=O)cc1)=C\CC[C@@]1(C)O[C@@H]21`: the growth is 105%.
Same read-out and setting: then `O=C(Nc1ncc(Cc2ccccc2)s1)c1cc(-c2ccccc2)nc2ccccc12`, with 99.1%.
Turning to `CC(=O)Oc1ccccc1C(=O)N(Cc1ccc2c(Cl)cc(Cl)c(O)c2n1)c1ccccc1`, the growth was 54.9%.
On the same count and under the same terms, under `O=C(Nc1ccccc1)Nc1ccccc1CNc1nc(Nc2ccc(OCCN3CCCC3)cc2)ncc1Cl` stands 91.1%.
On to `C#Cc1ccc(NC(=O)Cc2ccc(/C=C/C(=O)c3nccn3C)cc2)cc1`, for which the growth is 57.6%.
Regarding `O=C(O)c1nn(-c2ccc(Cl)cc2)nc1N1CCCC1`, the growth is 97.7%.
As for `CCc1ccc(Cc2cnc(NC(=O)c3cc(C)oc3C)s2)cc1`, the growth was 56.8%.
`O=C(NCCN1CCOCC1)c1cncnc1Nc1ccc2c(ccn2Cc2ccccn2)c1`: the growth is 105%.
Regarding `CC/C(=C(/c1ccc(Cl)cc1)c1ccc(OCCN2CCCCCC2)cc1)c1ccccc1`, the growth was 107%.
As to `CC(=O)OCC(=O)O[C@@H]1C[C@]2(C(C)C)O[C@@]1(C)[C@@H]1CC[C@@H](C)[C@H]1[C@@H]2OC(=O)/C=C/c1ccccc1`, the growth was 84.8%.
Turning to `COc1ccc(C(=O)/C=C/c2ccc(C)cc2)cc1S(N)(=O)=O`, the growth was 36.1%.
For `Cc1ccc(Nc2oc(-c3ccccc3)nc2[P+](c2ccccc2)(c2ccccc2)c2ccccc2)cc1`, the growth is -21.6% (active).
As for `COc1ccc(N/N=C/c2ccc3c(c2)Sc2ccccc2N3C)cc1`, the growth was 77.1%.
Turning to `COc1ccc(N2C(=O)/C(=C/C(Cl)=C/c3ccc([N+](=O)[O-])cc3)SC2=S)cc1`, the growth was 31.2%.
On to `COc1ccc(C2=C/C(=C\c3ccccc3O)C(=O)N2Cc2ccccc2)cc1`, for which the growth was 77.8%.
Same read-out and setting: then `COC(=O)[C@H]1Cc2c([nH]c3ccccc23)[C@H](c2ccc3c(c2)OCO3)N1`, with 98.9%.
`O=C(Nc1ncc(Cc2ccccc2)s1)c1ccc2c(c1)OCCO2`: the growth was 50.1%.
In the case of `CC(=O)CC(=O)c1ccccc1.[Cu+2]`, the growth was 105%.
For the compound `COC1CC(O)C2=C(CC3C(/C(C)=C\CC=C(C)C)CCC3(C)O2)C1=O` (stereo not given), the growth was 101%.
As to `Nc1c(C(=O)c2ccc(Cl)cc2)sc(Nc2ccccc2)c1-c1nc2ccccc2s1`, the growth is 30.5%.
The same measure, in the same setting: under `C=CC(=O)Nc1ccc2ncnc(Nc3cccc(NS(=O)(=O)CCC)c3Cl)c2c1` stands 15.8%.
As for `CCN1C(=O)N(CC)C2C1NC(=S)N2/N=C/C=C/c1ccccc1` (stereo not given), the growth was 46.1%.
Consider `Oc1cccc2c1NCCC2`, for which the growth was 38.3%.
Still for that read-out and setting: under `CCOC(=O)c1cnc2sc(-c3ccc(OC)cc3)nc2c1Cl` stands 89.2%; under `Cc1ccc2nc(/C=C/c3ccc(N(C)C)cc3)cc(C)c2c1`, 70.9%.
Same read-out and setting: under `C=CCOC(=O)C1=C(C)N(CC)C(=O)N(CC)C1c1c(Cl)n(C)c2ccccc12` (stereo not given) stands 74.4%.
Consider `C=C(C)[C@@H]1CC[C@]2(COC(=O)c3cccnc3)CC[C@]3(C)[C@H](CC[C@@H]4[C@@]5(C)CCCN(C(=O)c6cccnc6)C(C)(C)[C@@H]5CC[C@]43C)[C@@H]12`, for which the growth is 65.6%.
Turning to `COc1ccc(C2=NN3C(C2)c2cc(Br)ccc2OC3c2ccncc2)cc1` (stereo not given), the growth is 76.4%.
Consider `C=CC(=O)NCc1cccc(Nc2ncc(Br)c(NCCCNC(=O)C3CCC3)n2)c1`, for which the growth was -13.1% (active).
For `O=C(O)/C=C/c1cn(-c2ccccc2)nc1-c1ccc(F)cc1`, the growth was 87%.
On to `CCNCCNc1c(C)c(-c2ccc(C(F)(F)F)cc2)c(C#N)c2nc3ccccc3n12`, for which the growth is 84.3%.
The same measure, in the same setting: then `O=C1CCc2c(sc3[nH]c(=S)n(-c4cc(C(F)(F)F)cc(C(F)(F)F)c4)c(=O)c23)C1`, with 9.28% (active); and `COc1cc2cc(Oc3ccc(NC(=O)Nc4ccc(F)c(C(F)(F)F)c4)cc3)c(C)nc2cc1OCCN1CCCCC1`, with 69.5%.
The same measure, in the same setting: then `Cc1ccc2c(c1)CC(O)CC1C(=O)N(CCO)CC(=O)N21` (stereo not given), with 105%.
Same read-out and setting: then `CC(C)(C)CC(C)(C)Nc1c(-c2c(O)c3ccccc3oc2=O)nc2sccn12`, with 86.7%; and `O=C1NC(=O)C(=Cc2cc(-c3ccc(Cl)cc3)n(-c3ccccc3)n2)C(=O)N1`, with 94%.
Turning to `CCOC(=O)c1c2c(n3ccc(NC(=O)CCN4CCCC4)cc13)C(=O)c1ncccc1C2=O`, the growth is -76.7% (active).
As to `COc1ccc(-c2ccc(-c3ccc(C(=N)N)o3)o2)cc1`, the growth is 56.1%.
Same read-out and setting: under `CC(C)c1nc(N(C)S(C)(=O)=O)nc(-c2ccc(F)cc2)c1/C=C/C(=O)C[C@@H](O)CC(=O)O` stands 90%; under `CCOc1cc(\C=N/N=C(N)/C(N)=N\N=C/c2ccc(O)c(OCC)c2)ccc1O`, 103%.

In the next assay the test system is HOP-62 NSCLC. The description is as above. The settings on record: 10 µM unless noted.
For the compound `C=C1C(=O)O[C@H]2[C@H]1CC/C(COC(=O)NCc1ccc(Cn3c(=O)sn(CCCC)c3=O)cc1)=C\CC[C@@]1(C)O[C@@H]21`, the growth was 91.6%.
`O=C(Nc1ncc(Cc2ccccc2)s1)c1cc(-c2ccccc2)nc2ccccc12`: the growth is 94.1%.
`CC(=O)Oc1ccccc1C(=O)N(Cc1ccc2c(Cl)cc(Cl)c(O)c2n1)c1ccccc1`: the growth is 36.6%.
`O=C(Nc1ccccc1)Nc1ccccc1CNc1nc(Nc2ccc(OCCN3CCCC3)cc2)ncc1Cl`: the growth is 79.3%.
Same read-out and setting: under `C#Cc1ccc(NC(=O)Cc2ccc(/C=C/C(=O)c3nccn3C)cc2)cc1` stands 48.3%; under `O=C(O)c1nn(-c2ccc(Cl)cc2)nc1N1CCCC1`, 97.5%.
With `CCc1ccc(Cc2cnc(NC(=O)c3cc(C)oc3C)s2)cc1`, the growth was 56.9%.
With `O=C(NCCN1CCOCC1)c1cncnc1Nc1ccc2c(ccn2Cc2ccccn2)c1`, the growth was 102%.
With `CC/C(=C(/c1ccc(Cl)cc1)c1ccc(OCCN2CCCCCC2)cc1)c1ccccc1`, the growth was 103%.
Consider `CC(=O)OCC(=O)O[C@@H]1C[C@]2(C(C)C)O[C@@]1(C)[C@@H]1CC[C@@H](C)[C@H]1[C@@H]2OC(=O)/C=C/c1ccccc1`, for which the growth was 86.7%.
For the compound `COc1ccc(C(=O)/C=C/c2ccc(C)cc2)cc1S(N)(=O)=O`, the growth was 78.1%.
Turning to `Cc1ccc(Nc2oc(-c3ccccc3)nc2[P+](c2ccccc2)(c2ccccc2)c2ccccc2)cc1`, the growth was -51.1% (active).
For the compound `COc1ccc(N/N=C/c2ccc3c(c2)Sc2ccccc2N3C)cc1`, the growth was 66.9%.
In the case of `COc1ccc(N2C(=O)/C(=C/C(Cl)=C/c3ccc([N+](=O)[O-])cc3)SC2=S)cc1`, the growth is -9.71% (active).
Take `COc1ccc(C2=C/C(=C\c3ccccc3O)C(=O)N2Cc2ccccc2)cc1`: the growth was 89.7%.
Regarding `COC(=O)[C@H]1Cc2c([nH]c3ccccc23)[C@H](c2ccc3c(c2)OCO3)N1`, the growth was 107%.
Turning to `O=C(Nc1ncc(Cc2ccccc2)s1)c1ccc2c(c1)OCCO2`, the growth is 25.5%.
Still for that read-out and setting: then `CC(=O)CC(=O)c1ccccc1.[Cu+2]`, with 119%; and `COC1CC(O)C2=C(CC3C(/C(C)=C\CC=C(C)C)CCC3(C)O2)C1=O` (stereo not given), with 105%.
As to `Nc1c(C(=O)c2ccc(Cl)cc2)sc(Nc2ccccc2)c1-c1nc2ccccc2s1`, the growth is -7.72% (active).
On the same count and under the same terms, then `C=CC(=O)Nc1ccc2ncnc(Nc3cccc(NS(=O)(=O)CCC)c3Cl)c2c1`, with 67.3%; and `CCN1C(=O)N(CC)C2C1NC(=S)N2/N=C/C=C/c1ccccc1` (stereo not given), with 29.3%; and `Oc1cccc2c1NCCC2`, with 25.1%.
Turning to `CCOC(=O)c1cnc2sc(-c3ccc(OC)cc3)nc2c1Cl`, the growth was 112%.
For the compound `Cc1ccc2nc(/C=C/c3ccc(N(C)C)cc3)cc(C)c2c1`, the growth is 32.4%.
The same measure, in the same setting: then `C=CCOC(=O)C1=C(C)N(CC)C(=O)N(CC)C1c1c(Cl)n(C)c2ccccc12` (stereo not given), with 84.1%.
For `C=C(C)[C@@H]1CC[C@]2(COC(=O)c3cccnc3)CC[C@]3(C)[C@H](CC[C@@H]4[C@@]5(C)CCCN(C(=O)c6cccnc6)C(C)(C)[C@@H]5CC[C@]43C)[C@@H]12`, the growth was 61%.
Take `COc1ccc(C2=NN3C(C2)c2cc(Br)ccc2OC3c2ccncc2)cc1` (stereo not given): the growth is 79.9%.
With `C=CC(=O)NCc1cccc(Nc2ncc(Br)c(NCCCNC(=O)C3CCC3)n2)c1`, the growth is -26.9% (active).
Still for that read-out and setting: then `O=C(O)/C=C/c1cn(-c2ccccc2)nc1-c1ccc(F)cc1`, with 81.7%; and `CCNCCNc1c(C)c(-c2ccc(C(F)(F)F)cc2)c(C#N)c2nc3ccccc3n12`, with 90.9%.
In the case of `O=C1CCc2c(sc3[nH]c(=S)n(-c4cc(C(F)(F)F)cc(C(F)(F)F)c4)c(=O)c23)C1`, the growth is -27.1% (active).
The same measure, in the same setting: then `COc1cc2cc(Oc3ccc(NC(=O)Nc4ccc(F)c(C(F)(F)F)c4)cc3)c(C)nc2cc1OCCN1CCCCC1`, with 95.4%; and `Cc1ccc2c(c1)CC(O)CC1C(=O)N(CCO)CC(=O)N21` (stereo not given), with 101%; and `CC(C)(C)CC(C)(C)Nc1c(-c2c(O)c3ccccc3oc2=O)nc2sccn12`, with 85%.
Consider `O=C1NC(=O)C(=Cc2cc(-c3ccc(Cl)cc3)n(-c3ccccc3)n2)C(=O)N1`, for which the growth is 99.4%.
`CCOC(=O)c1c2c(n3ccc(NC(=O)CCN4CCCC4)cc13)C(=O)c1ncccc1C2=O`: the growth was -68.5% (active).
Regarding `COc1ccc(-c2ccc(-c3ccc(C(=N)N)o3)o2)cc1`, the growth is 46.4%.
Regarding `CC(C)c1nc(N(C)S(C)(=O)=O)nc(-c2ccc(F)cc2)c1/C=C/C(=O)C[C@@H](O)CC(=O)O`, the growth is 95.8%.
On to `CCOc1cc(\C=N/N=C(N)/C(N)=N\N=C/c2ccc(O)c(OCC)c2)ccc1O`, for which the growth was 109%.
